Data on seven molecules can be found in publication PMC5540273 (PLoS ONE, 2017).

Some test systems named below: GRK4; GRK7; GSK3A; GSK3B; HCK; HIPK1; HIPK2; HIPK3; HIPK4; HPK1; HUNK; ICK; IGF1R; INSRR; INSR.
What all share (conditions): concentration: 1 μM, replicates: in singlicate; n = 1
Another experiment relates to T1, GRK3.
T1 construct: gene ADRBK2

The test system of the next experiment is T2, HASPIN.
T2 construct: gene GSG2

The test system of a further experiment is T3, IKK-alpha.
T3 construct: gene CHUK

The test system of another experiment is T4, IKK-beta.
T4 construct: gene IKBKB

In the next experiment the test system is T5, IKK-epsilon.
T5 construct: gene IKBKE

Each structure is given as a SMILES string.
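Further: KINOMEscan kinase panel screen.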

In the case of `CNc1cc(-c2ccc3c(N)n[nH]c3c2)nc(N)n1` [GSK2224810], the “%Inh” value with GRK3 came out at 10%; in the experiment on GRK4, 0%; in the experiment on GRK7 it was 0%; with GSK3A, 6%; in the experiment on GSK3B, 0%; in the experiment with HASPIN it was 61%. The “%Inh” value in the experiment on HCK came to 0%; with HIPK1, 14%; in the experiment on HIPK2, 0%; in the experiment with HIPK3, 18%; in the experiment with HIPK4, 14%; in the experiment with HPK1 it was 41%. Also, the “%Inh” value in the experiment with HUNK came to 5%; in the experiment with ICK it was 12%; in the experiment with IGF1R, 0%; with IKK-alpha, 6%; in the experiment with IKK-beta it was 0%; in the experiment with IKK-epsilon, 39%. Moreover, the “%Inh” value with INSRR was found to be 0%; in the experiment on INSR it was 19%.

Consider `Nc1ncnc2occ(-c3ccc4c(c3)CCN4C(=O)Cc3cc(F)ccc3F)c12` [GSK2645446], for which the “%Inh” value came to 0% in the experiment on GRK3; 0% with GRK4; 0% in the experiment on GRK7; 0% in the experiment on GSK3A; 2% in the experiment with GSK3B; 0% in the experiment with HASPIN. The “%Inh” value came out at 0% with HCK; 0% in the experiment on HIPK1; 0% in the experiment with HIPK2; 0% in the experiment with HIPK3; 0% in the experiment with HIPK4; 31% with HPK1. Further, the “%Inh” value in the experiment on HUNK is listed as 0%; in the experiment with ICK, 0%; with IGF1R, 0%; in the experiment on IKK-alpha, 0%; with IKK-beta it was 0%; with IKK-epsilon, 41%. For the same molecule, the “%Inh” value in the experiment with INSRR and in the experiment on INSR was 0% each time.

On to `CS(=O)(=O)CCNCc1nc(-c2ccc3ncnc(Nc4ccc5c(cnn5Cc5ccccc5)c4)c3c2)cs1.Cl.Cl` [GW569716], for which the “%Inh” value with GRK3 is recorded as 41%; in the experiment with GRK4, 0%; in the experiment with GRK7, 0%; with GSK3A it was 0%; with GSK3B, 0%; with HASPIN, 18%. For the same molecule, the “%Inh” value was determined as 0% in the experiment on HCK; 0% in the experiment with HIPK1; 0% in the experiment with HIPK2; 0% with HIPK3; 0% in the experiment on HIPK4; 32% with HPK1. In addition, the “%Inh” value in the experiment on HUNK is 28%; in the experiment with ICK, 2%; in the experiment on IGF1R, 19%; with IKK-alpha it was 38%; in the experiment with IKK-beta it was 8%; in the experiment with IKK-epsilon, 0%. For the same molecule, the “%Inh” value in the experiment on INSRR and in the experiment on INSR was 0% each time.

In the case of `Cc1ccc(NC(=O)c2ccc(Cl)cc2)cc1-c1ccc(C(=O)Nc2ccncc2)cc1` [GSK1398467], the “%Inh” value with GRK3 was 24%; in the experiment with GRK4 it was 0%; in the experiment with GRK7 it was 0%; in the experiment on GSK3A, 3%; with GSK3B, 17%; with HASPIN it was 0%. For the same molecule, the “%Inh” value in the experiment with HCK worked out at 0%; with HIPK1 it was 0%; in the experiment with HIPK2 it was 0%; with HIPK3, 3%; with HIPK4 it was 0%; in the experiment on HPK1, 36%. The “%Inh” value in the experiment on HUNK was found to be 8%; in the experiment on ICK, 0%; in the experiment with IGF1R it was 11%; in the experiment with IKK-alpha it was 12%; with IKK-beta, 6%; with IKK-epsilon it was 15%. Also, the “%Inh” value in the experiment on INSRR and in the experiment with INSR was 0% each time.

As for `Cc1ccc(NC(=O)Nc2ccccc2)cc1-c1ccc(C(=O)Nc2ccncc2)cc1` [GSK1398471], the “%Inh” value is listed as 0% with GRK3; 0% in the experiment on GRK4; 0% with GRK7; 12% in the experiment on GSK3A; 11% with GSK3B; 1% in the experiment on HASPIN. Besides, the “%Inh” value in the experiment on HCK worked out at 0%; with HIPK1, 0%; in the experiment with HIPK2, 0%; in the experiment with HIPK3, 13%; in the experiment with HIPK4 it was 10%; with HPK1 it was 37%. Further, the “%Inh” value in the experiment with HUNK was 22%; with ICK, 2%; in the experiment on IGF1R, 11%; with IKK-alpha, 0%; in the experiment on IKK-beta it was 0%; in the experiment on IKK-epsilon it was 5%. Besides, the “%Inh” value with INSRR is 0%; in the experiment on INSR, 3%.

`Cn1cnc2c(N)ncnc21` [SKF-97623]: the “%Inh” value with GRK3 is recorded as 26%; in the experiment on GRK4, 21%; in the experiment with GRK7 it was 0%; in the experiment on GSK3A, 0%; in the experiment with GSK3B, 0%; in the experiment with HASPIN, 0%. The “%Inh” value in the experiment on HCK was found to be 0%; with HIPK1, 0%; with HIPK2, 11%; with HIPK3, 0%; in the experiment with HIPK4 it was 0%; with HPK1, 33%. The “%Inh” value in the experiment on HUNK amounted to 17%; with ICK, 0%; in the experiment with IGF1R it was 46%; in the experiment on IKK-alpha, 0%; with IKK-beta, 0%; in the experiment on IKK-epsilon, 0%. Also, the “%Inh” value in the experiment on INSRR and in the experiment on INSR was 0% throughout.

With `CNc1nc(-c2ccc3c(N)n[nH]c3c2)cc(N2C[C@@H](C(=O)NC3CCCCC3)OC[C@H]2C)n1` [GSK2375584], the “%Inh” value in the experiment with GRK3 is 37%; in the experiment on GRK4, 4%; in the experiment on GRK7, 0%; with GSK3A, 10%; with GSK3B it was 14%; in the experiment on HASPIN, 30%. Also, the “%Inh” value amounted to 0% with HCK; 24% in the experiment with HIPK1; 0% in the experiment on HIPK2; 2% in the experiment with HIPK3; 0% in the experiment on HIPK4; 14% with HPK1. The “%Inh” value in the experiment on HUNK was found to be 21%; in the experiment with ICK it was 12%; with IGF1R, 8%; in the experiment with IKK-alpha, 0%; in the experiment on IKK-beta, 0%; in the experiment with IKK-epsilon, 30%. In addition, the “%Inh” value came out at 0% in the experiment on INSRR and 6% in the experiment with INSR.
